From PubChem BioAssay
NOMO-1 viab: STK33 inhibitor candidate reducing NOMO-1 cell viability | actives 7.5% (n = 37,000) | inhibition, % (concentration not given with the values) | NOMO-1 AML viability, CellTiter-Glo luminescence, 72 h; in the data active = inhibition above about 80%; inconclusive = no clear call, values can overlap the other calls
Hedgehog inh: Sonic Hedgehog pathway inhibition. inhibition, % (concentration not given with the values). AID 2313. actives 2.1% (n = 22,000). Shh-LIGHT2 Gli-luciferase reporter, 30 h;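 active = mean inhibition across valid replicates above about 65%, limit read from the data; inconclusive = mean under the limit, yet half or more replicates past it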;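 also: pathway switched on by Shh-conditioned medium diluted 1 in 25 in low serum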
MITF inh: blocks MITF activity; TRPM1 promoter luciferase, luminescence, 24 h; inhibition, % (test concentration not listed); actives 0.28% (n = 37,000); AID 2240; in the data active = inhibition above about 85%; inconclusive = no clear call, values can overlap the other calls; inactive = below about 68%;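 also: human melanocyte line stably carrying TRPM1 promoter luciferase reporter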
Starred values were filed as active, the others as inactive. Most compounds without a hit are left out; they make up all but 7.8% or so of the library.

For C[C@@H]1CN([C@H](C)CO)C(=O)c2cccc(NC(=O)c3ccc(-c4nccs4)cc3)c2O[C@H]1CN(C)S(=O)(=O)c1ccc(Cl)cc1 the results were NOMO-1 viab 7, Hedgehog inh 76* and MITF inh 8.
Cc1ccc(S(=O)(=O)Nc2ccc3c(c2)C(=O)N([C@@H](C)CO)C[C@@H](C)[C@@H](CN(C)S(=O)(=O)c2cccs2)O3)cc1 was read as NOMO-1 viab -14 and MITF inh -6.
For Cc1cccc(NC(=O)CN(c2cc(Cl)c(Cl)cc2Cl)S(C)(=O)=O)c1 the results were NOMO-1 viab 50 and MITF inh 16.
C[C@@H]1CCCCO[C@H](CN(C)S(=O)(=O)c2cccs2)[C@@H](C)CN([C@H](C)CO)C(=O)c2cc(NC(=O)CCCCCC(=O)Nc3ccccc3N)ccc2O1 was read as NOMO-1 viab 21 and MITF inh -2.
Screening C[C@@H]1CN([C@H](C)CO)C(=O)c2cccc(NC(=O)NC3CCCCC3)c2O[C@@H]1CN(C)S(=O)(=O)c1ccc(Cl)cc1 returned NOMO-1 viab 16, Hedgehog inh 23 and MITF inh -1.
C[C@@H]1CN([C@H](C)CO)C(=O)c2cc(NC(=O)Nc3ccc(C(F)(F)F)cc3)ccc2O[C@H]1CN(C)S(=O)(=O)c1cn(C)cn1 was read as NOMO-1 viab 25 and MITF inh -12.
Cc1noc(C)c1NC(=O)Nc1ccc2c(c1)C(=O)N([C@H](C)CO)C[C@H](C)[C@H](CN(C)S(=O)(=O)c1ccc(F)cc1)OCCCC[C@@H](C)O2 was read as NOMO-1 viab 15, Hedgehog inh -34 and MITF inh 1.
COc1ccc(NC(=O)N(C)C[C@H]2Oc3ccc(NS(=O)(=O)c4cn(C)cn4)cc3CC(=O)N([C@H](C)CO)C[C@H]2C)cc1 was read as NOMO-1 viab 28, Hedgehog inh 23 and MITF inh -9.
For C[C@H](CO)N1C[C@H](C)[C@H](CN(C)Cc2ccc(C(F)(F)F)cc2)Oc2ccc(NC(=O)Nc3ccccc3)cc2CC1=O the results were NOMO-1 viab 86* and MITF inh 3.
`Cc1cccc2c(C(=O)NCCN3CCOCC3)cc(-c3ccccc3Cl)nc12` gave NOMO-1 viab -4 and MITF inh 2.
Screening COC(=O)c1cc(NC(=O)CSc2nnc(N)s2)ccc1Cl returned NOMO-1 viab 110* and MITF inh -17.
Screening CN(CC(=O)O)S(=O)(=O)c1cccc2cccc(Cl)c12 returned NOMO-1 viab 3 and MITF inh -1.
Screening C[C@@H]1CN([C@H](C)CO)C(=O)c2cc(NC(=O)C3CC3)ccc2O[C@@H]1CN(C)C(=O)Nc1cccc2ccccc12 returned NOMO-1 viab 18, Hedgehog inh 14 and MITF inh -6.
Screening COc1ccc(OC)c(NC(=O)CC2Sc3ccccc3NC2=O)c1 (configuration not stated) returned NOMO-1 viab 3 and MITF inh -2.
O=C(CSc1nnc2sc3ccccc3n12)Nc1ccc(Cl)cc1 was read as NOMO-1 viab -13 and MITF inh 10.
For C[C@H]1CN([C@@H](C)CO)C(=O)c2cccc(NC(=O)C3CCOCC3)c2O[C@@H]1CN(C)S(=O)(=O)c1ccc(Cl)cc1 the results were NOMO-1 viab -17, Hedgehog inh -6 and MITF inh -3.
CC1=CC(C)(C)Nc2ccc(OC(=O)CN3C(=O)c4cccc([N+](=O)[O-])c4C3=O)cc21 was read as NOMO-1 viab 115* and MITF inh 33.
`Cc1ccc2ccc(C(Nc3ccccn3)c3ccc(Cl)cc3)c(O)c2n1` (configuration not stated) gave NOMO-1 viab 132* and MITF inh 65.
Screening C[C@@H]1CN([C@H](C)CO)C(=O)c2cccc(NC(=O)c3ccc(-c4nccs4)cc3)c2O[C@@H]1CN(C)Cc1ccccc1 returned NOMO-1 viab 28, Hedgehog inh -54 and MITF inh -6.
`C[C@H]1CN([C@@H](C)CO)C(=O)c2cccc(NS(=O)(=O)c3ccc(F)cc3)c2O[C@@H]1CN(C)Cc1ccc(-c2ccccc2)cc1` gave NOMO-1 viab 20, Hedgehog inh 16 and MITF inh 19.
`COc1cc(NC(=O)COc2cccc(C)c2C)ccc1-c1cc2ccccc2oc1=O` gave NOMO-1 viab 131* and MITF inh 7.
Screening C[C@@H]1CN([C@H](C)CO)C(=O)c2cc(NC(=O)C3CCCCC3)ccc2O[C@H]1CN(C)Cc1ccc(C(F)(F)F)cc1 returned NOMO-1 viab 52, Hedgehog inh 5 and MITF inh -13.
Screening C[C@H]1CN([C@@H](C)CO)C(=O)c2cccc(NS(=O)(=O)c3cccs3)c2O[C@@H]1CN(C)S(=O)(=O)c1ccc(F)cc1 returned NOMO-1 viab -7, Hedgehog inh -1 and MITF inh -13.
`C[C@@H]1CN([C@@H](C)CO)C(=O)Cc2cc(NC(=O)Nc3ccc(F)cc3)ccc2O[C@@H]1CN(C)Cc1ccc(C(F)(F)F)cc1` gave NOMO-1 viab 113*, Hedgehog inh 22 and MITF inh 12.
C[C@H](CO)N1C[C@H](C)[C@H](CN(C)Cc2ccc(Oc3ccccc3)cc2)Oc2ccc(NC(=O)Cc3ccccc3)cc2CC1=O was read as NOMO-1 viab 116* and MITF inh 28.
`C=C(C)[C@@H]1CC[C@]2(C(=O)O)CC[C@]3(C)[C@H](CC[C@@H]4[C@@]5(C)CC[C@H](O)C(C)(C)[C@@H]5CC[C@]43C)[C@@H]12` gave NOMO-1 viab 105*, Hedgehog inh -3 and MITF inh 38.
COc1ccc(Cl)cc1NC(=O)CC1NCCNC1=O (configuration not stated) was read as NOMO-1 viab 5 and MITF inh 1.
For OC(CNCc1ccccc1)Cn1c2ccccc2c2ccccc21 (configuration not stated) the results were NOMO-1 viab 111* and MITF inh -2.
`C[C@@H]1CN([C@H](C)CO)C(=O)c2cccc(NC(=O)C3CCCCC3)c2O[C@@H]1CN(C)Cc1ccc(Oc2ccccc2)cc1` gave NOMO-1 viab 25, Hedgehog inh 12 and MITF inh -2.
N#CC(C#N)=C(Nc1ccccc1Cl)SCc1cccc(F)c1 was read as NOMO-1 viab 87*, Hedgehog inh 112* and MITF inh 89*.
C[C@@H]1CN([C@H](C)CO)C(=O)Cc2cc(NC(=O)CCC(F)(F)F)ccc2O[C@H]1CN(C)Cc1ccccc1 was read as NOMO-1 viab -5, Hedgehog inh -49 and MITF inh -4.
For Cn1c(SCC(=O)NC(C)(C)C)nnc1-c1ccco1 the results were NOMO-1 viab 23 and MITF inh -10.
